# Laboratory results as given in PubChem BioAssay (Tox21).
# “And” between values parts separate entries of the source, which are not always exact repeats. Identical values can stand only once. Unmarked numbers belong to inactive results. Entries that show only a call come without a potency. The source made the active and inactive calls. Unless noted, calls follow the shape of the dose curve; as a rule, active = well fitted curve in the direction sought with a large enough effect in the repeat runs; inconclusive = weak or mixed curves; inactive = no such curve, though single readings can be large; an effect the other way counts as inactive or inconclusive.
# Columns and labels:
# [1] = qHTS assay to identify small molecule antagonists of the glucocorticoid receptor (GR) signaling pathway - cell viability counter screen (AID 720693); also: nearly all actives have a fitted effect of over 55% in size
# [2] = qHTS assay for identifying genotoxic compounds that show differential cytotoxicity against isogenic chicken DT40 cell lines with known DNA damage response pathways - wild type cell line (AID 743012); also: nearly all actives have a fitted effect of over 60% in size; also: potency is read from the fitted curve at half-maximal effect
# Outline: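 Cells (DT40 wild type, 300/well) are treated with DMSO-dissolved compounds after a ~0.5 h pre-incubation and kept 40 h at 37 C/5% CO2. Viability is then measured by CellTiter-Glo luminescence following 30 min at room temperature.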
# [3] = qHTS assay for identifying genotoxic compounds that show differential cytotoxicity against isogenic chicken DT40 cell lines with known DNA damage response pathways - Rev3 mutant cell line (AID 743014); also: nearly all actives have a fitted effect of over 55% in size; also: potency is read from the fitted curve at half-maximal effect
# [4] = qHTS assay for identifying genotoxic compounds that show differential cytotoxicity against isogenic chicken DT40 cell lines with known DNA damage response pathways - Rad54/Ku70 mutant cell line (AID 743015); also: nearly all actives have a fitted effect of over 60% in size; also: potency is read from the fitted curve at half-maximal effect
# [5] = qHTS assay to identify small molecule antagonists of the thyroid receptor (TR) signaling pathway - cell viability counter screen (AID 743064); also: nearly all actives have a fitted effect of over 50% in size; also: potency is read from the fitted curve at half-maximal effect
# Outline: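 Same-well viability check: GH3.TRE-Luc cells stimulated with 1 nM T3 alongside test compound for 23.5 h, followed by CellTiter-Fluor fluorescence.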
# [6] = qHTS assay to identify small molecule antagonists of the thyroid receptor (TR) signaling pathway (AID 743065); also: nearly all actives have a fitted effect of over 55% in size; also: potency is read from the fitted curve at half-maximal effect
# Outline: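 GH3.TRE-Luc rat pituitary cells (two TREs driving luciferase) were dosed with compound, then stimulated with 1 nM T3 (final) for 23.5 h at 37 C. ONE-Glo luminescence was the read-out, with CellTiter-Fluor fluorescence as the cytotoxicity counter-screen.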
# [7] = test system: thyroid hormone receptor (rat, GH3 cells); test: qHTS assay to identify small molecule agonists of the thyroid receptor (TR) signaling pathway (AID 743066; calls by dose curve)
# [8] = qHTS assay to identify small molecule antagonists of the estrogen receptor alpha (ER-alpha) signaling pathway - cell viability counter screen (AID 743074; calls by dose curve;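 also: HEK293 cells carrying ER-alpha-UAS-bla reporter stimulated with 17beta-estradiol; nearly all actives have a fitted effect of over 45% in size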; also: potency is read from the fitted curve at half-maximal effect)
# [9] = qHTS assay to identify small molecule antagonists of the estrogen receptor alpha (ER-alpha) signaling pathway using the BG1 cell line - cell viability counter screen (AID 743081);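 also: compound given together with 17beta-estradiol as the ER stimulus; nearly all actives have a fitted effect of over 45% in size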; also: potency is read from the fitted curve at half-maximal effect
# Aromatase (Homo sapiens) = Aromatase (Homo sapiens) (UniProt P11511); test: qHTS assay to identify aromatase inhibitors (AID 743083); also: nearly all actives have a fitted effect of over 55% in size; also: potency is read from the fitted curve at half-maximal effect
# [10] = qHTS assay to identify small molecule antagonists of the androgen receptor (AR) signaling pathway using the MDA cell line - cell viability counter screen (AID 743041; also: nearly all actives have a fitted effect of over 45% in size)
# Outline: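 Same-well cytotoxicity was assessed by CellTiter-Fluor in MDA-kb2 AR-luc cells after 16 h of compound treatment under R1881 agonism.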
# [11] = target: Estrogen receptor (Homo sapiens) (UniProt P03372); test: qHTS assay to identify small molecule agonists of the estrogen receptor alpha (ER-alpha) signaling pathway (AID 743075; calls by dose curve;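 also: HEK293 GripTite cells with ER-alpha and UAS-driven beta-lactamase reporter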)
# [12] = qHTS assay to identify small molecule antagonists of the androgen receptor (AR) signaling pathway - cell viability counter screen (AID 743033; also: nearly all actives have a fitted effect of over 45% in size)
# [13] = target: Estrogen receptor (Homo sapiens) (UniProt P03372); test: qHTS assay to identify small molecule antagonists of the estrogen receptor alpha (ER-alpha) signaling pathway (AID 743069; active = well fitted curve in the direction sought with a large enough effect in the signal ratio in the repeat runs, not every such curve was filed as active; inconclusive = weak or mixed curves, or effect the other way; inactive = no such curve, though single readings can be large or run the other way; the % refers to the signal ratio; also: potency is read from the fitted curve at half-maximal effect)
# Outline: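 Reporter cells (ER-alpha-bla, HEK293 background) are conditioned overnight in stripped-serum medium (2% charcoal-stripped FBS). Compound and 17beta-estradiol exposure runs 18 hr at 37C, 5% CO2.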
# [14] = target: Estrogen receptor (Homo sapiens) (UniProt P03372); test: qHTS assay to identify small molecule agonists of the estrogen receptor alpha (ER-alpha) signaling pathway using the BG1 cell line (AID 743079); settings: BG1Luc4E2 cells, ERE-luciferase agonist, 22 h; activation: at 70.3 µM (top of the series); also: nearly all actives have a fitted effect of over 20% in size; also: potency is read from the fitted curve at half-maximal effect
# [15] = qHTS assay to identify small molecule antagonists of the estrogen receptor alpha (ER-alpha) signaling pathway using the BG1 cell line (AID 743080; calls by dose curve;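 also: BG1 cells stimulated with 17beta-estradiol alongside compound; nearly all actives have a fitted effect of over 25% in size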; also: potency is read from the fitted curve at half-maximal effect)
# Outline: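 Readout is ONE-Glo luminescence, taken 30 min at room temperature after reagent addition, preceded by a CellTiter-Fluor viability read; BG1-Luc-4E2 cells had received compound and 17beta-estradiol for 21.5 h at 37 C.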
# [16] = target: Androgen receptor (Homo sapiens) (UniProt P10275); test: qHTS assay to identify small molecule antagonists of the androgen receptor (AR) signaling pathway (AID 743035; active = well fitted inhibition curve with a large enough effect in the signal ratio in the repeat runs, not every such curve was filed as active; inconclusive = weak or mixed curves, or effect the other way; inactive = no such curve, though single readings can be large or run the other way; the % refers to the signal ratio)
# Outline: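 Antagonism is scored as loss of R1881-driven beta-lactamase reporter expression in HEK293 cells carrying the reporter under a UAS element, after 16 h co-treatment at 37C and a 2 h room-temperature FRET substrate read.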
# [17] = target: Androgen receptor (Homo sapiens) (UniProt P10275); test: qHTS assay to identify small molecule agonists of the androgen receptor (AR) signaling pathway using the MDA cell line (AID 743040; also: nearly all actives have a fitted effect of over 20% in size)
# Outline: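 Human breast carcinoma MDA-kb2 reporter cells (MMTV-luc, AR/GR elements) were treated for 16 h at 37C in 0% CO2 following a 5 h settling period. Signal was quantified by ONE-Glo luminescence.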
# [18] = target: Androgen receptor (Homo sapiens) (UniProt P10275); test: qHTS assay to identify small molecule agonists of the androgen receptor (AR) signaling pathway (AID 743036; active = well fitted activation curve with a large enough effect in the signal ratio in the repeat runs, with a control signal flat, not every such curve was filed as active; inconclusive = weak or mixed curves, or effect the other way; inactive = no such curve, though single readings can be large or run the other way; the % refers to the signal ratio)
# Outline: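 Agonist activity was scored by beta-lactamase reporter fluorescence in stably transfected HEK293 cells exposed to compounds for 16 h at 37C and 5% CO2. Substrate loading took 2 h at room temperature.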
# Chain of Estrogen receptor (Homo sapiens) (P03372 whole entry, looked up): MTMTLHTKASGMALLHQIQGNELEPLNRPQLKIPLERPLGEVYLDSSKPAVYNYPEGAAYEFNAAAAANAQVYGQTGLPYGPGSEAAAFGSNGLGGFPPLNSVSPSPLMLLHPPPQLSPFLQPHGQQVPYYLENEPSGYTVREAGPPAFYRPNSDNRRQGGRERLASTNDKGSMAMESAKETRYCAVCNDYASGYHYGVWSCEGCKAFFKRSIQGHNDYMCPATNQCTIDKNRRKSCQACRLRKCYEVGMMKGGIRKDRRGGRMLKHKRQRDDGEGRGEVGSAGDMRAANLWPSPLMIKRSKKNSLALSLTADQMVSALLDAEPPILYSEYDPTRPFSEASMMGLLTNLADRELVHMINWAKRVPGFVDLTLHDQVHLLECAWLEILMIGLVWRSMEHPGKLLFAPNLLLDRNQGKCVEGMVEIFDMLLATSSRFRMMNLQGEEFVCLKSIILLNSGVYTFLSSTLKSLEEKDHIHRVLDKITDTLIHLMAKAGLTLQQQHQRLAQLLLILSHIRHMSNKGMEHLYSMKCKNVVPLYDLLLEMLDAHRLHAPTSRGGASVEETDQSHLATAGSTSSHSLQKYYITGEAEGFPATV
# Chain of Aromatase (Homo sapiens) (P11511 whole entry, looked up): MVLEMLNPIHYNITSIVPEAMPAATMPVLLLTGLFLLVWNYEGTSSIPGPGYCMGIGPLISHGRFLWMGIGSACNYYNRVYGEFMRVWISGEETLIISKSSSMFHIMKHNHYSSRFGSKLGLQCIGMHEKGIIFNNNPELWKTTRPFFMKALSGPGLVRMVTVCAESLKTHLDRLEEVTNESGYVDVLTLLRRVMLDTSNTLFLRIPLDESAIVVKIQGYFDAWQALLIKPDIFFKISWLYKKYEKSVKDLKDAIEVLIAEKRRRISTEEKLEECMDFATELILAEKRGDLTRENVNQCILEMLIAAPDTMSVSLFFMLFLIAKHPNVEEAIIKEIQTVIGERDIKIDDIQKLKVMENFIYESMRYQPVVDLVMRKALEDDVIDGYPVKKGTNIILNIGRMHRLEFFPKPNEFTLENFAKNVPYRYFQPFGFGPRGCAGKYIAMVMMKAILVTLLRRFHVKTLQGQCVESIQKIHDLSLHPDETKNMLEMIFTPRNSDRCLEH
# Chain of Androgen receptor (Homo sapiens) (P10275 whole entry, looked up): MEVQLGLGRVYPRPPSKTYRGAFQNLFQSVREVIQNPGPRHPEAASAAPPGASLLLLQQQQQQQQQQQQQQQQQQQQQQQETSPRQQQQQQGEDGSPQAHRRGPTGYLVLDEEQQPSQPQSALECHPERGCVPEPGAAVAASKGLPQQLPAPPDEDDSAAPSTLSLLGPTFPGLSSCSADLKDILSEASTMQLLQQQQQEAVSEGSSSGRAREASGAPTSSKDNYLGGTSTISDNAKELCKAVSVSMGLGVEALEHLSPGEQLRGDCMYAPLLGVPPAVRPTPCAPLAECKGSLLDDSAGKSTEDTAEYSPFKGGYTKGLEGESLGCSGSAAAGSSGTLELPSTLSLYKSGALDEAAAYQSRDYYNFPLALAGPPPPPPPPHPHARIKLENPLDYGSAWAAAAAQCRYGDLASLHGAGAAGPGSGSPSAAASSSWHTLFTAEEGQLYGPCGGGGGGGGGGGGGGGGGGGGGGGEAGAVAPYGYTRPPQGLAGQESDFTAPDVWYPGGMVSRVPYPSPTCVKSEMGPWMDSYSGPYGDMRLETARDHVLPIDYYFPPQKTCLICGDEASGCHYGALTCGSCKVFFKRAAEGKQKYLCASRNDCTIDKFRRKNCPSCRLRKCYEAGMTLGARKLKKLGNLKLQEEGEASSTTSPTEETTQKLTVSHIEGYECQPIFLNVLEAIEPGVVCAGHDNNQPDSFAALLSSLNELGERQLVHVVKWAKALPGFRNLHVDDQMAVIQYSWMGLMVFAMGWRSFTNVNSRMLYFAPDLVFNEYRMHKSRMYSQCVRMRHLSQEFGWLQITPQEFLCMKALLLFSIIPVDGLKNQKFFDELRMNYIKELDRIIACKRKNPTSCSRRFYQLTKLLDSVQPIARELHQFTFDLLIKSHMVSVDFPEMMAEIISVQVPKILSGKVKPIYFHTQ
SMILES,Potency [1],Potency [2],Potency [3],Potency [4],Potency [5],Potency [6],outcome [7],Potency [8],Potency [9],Potency (Aromatase (Homo sapiens)),Potency [10],Potency [11],Potency [12],Potency [13],Potency [14],Potency [15],Potency [16],Potency [17],Potency [18]
CC(C)(C)C(=O)O,inactive,inactive,inactive,inactive,inactive,inactive,inactive,inactive,inactive,inactive,–,–,–,–,–,–,–,–,–
CCCCC(=O)O[C@]1(C(=O)CO)[C@@H](C)C[C@H]2[C@@H]3CCC4=CC(=O)C=C[C@]4(C)[C@@]3(F)[C@@H](O)C[C@@]21C,inactive,43.3 µM (active),24.3 µM (active),24.3 µM (active),–,61.1 µM (active),inactive,inactive,inactive,inactive,inactive,inactive,–,–,–,–,–,–,–
OCCSc1ccccc1,inactive,inactive,–,inactive,inactive,inactive,inactive,inactive,inactive,inactive,inactive,inactive,inactive,inactive,inactive,inactive,–,–,–
Cc1cc(O)c2c(O)c3c(O)cccc3cc2c1,inactive,inactive,inactive,–,inactive,–,inactive,inactive,inactive,inactive,–,–,–,–,–,–,inactive,inactive,–
O=C(CCCN1CCN(c2ccc(F)cc2)CC1)NC1c2ccccc2CSc2ccccc21 (stereo not drawn),inactive,13.3 µM (active),26.6 µM (active),18.8 µM (active),10.6 µM (active),10.6 µM (active),–,inactive,–,–,–,inactive,–,21.3 µM [inconclusive] (active),inactive,inactive,–,–,–
CCNC(=O)N1CCN(CCCC(c2ccc(F)cc2)c2ccc(F)cc2)CC1,inactive,5.31 µM (active),7.5 µM (active),6.68 µM (active),21.1 µM (active),21.1 µM (active),–,16.9 µM (active),29.8 µM (active),–,–,inactive,–,–,–,–,–,–,–
OC(CCCN1CCCCC1)(c1ccccc1)c1ccccc1,inactive,13.3 µM (active),–,29.8 µM (active),–,–,inactive,–,–,inactive,inactive,inactive,inactive,inactive,inactive,inactive,inactive,inactive,inactive
CC(=O)CC(c1ccc([N+](=O)[O-])cc1)c1c(O)c2ccccc2oc1=O (stereo not drawn),inactive,inactive,inactive,inactive,–,–,–,inactive,inactive,inactive,inactive,inactive,–,inactive,inactive,inactive,–,–,–
O=C(CCCCCCC(=O)Nc1ccccc1)NO,inactive,1.06 µM (active),531 nM (active) and 841 nM (active),1.5 µM (active),–,2.11 µM (active) and 2.66 µM (active),inactive,inactive,inactive,–,inactive,inactive,–,–,–,5.96 µM (active) and 4.22 µM (active),–,–,–
CCCc1c(OCCCOc2ccc(OCC(=O)O)cc2)ccc(C(C)=O)c1O,inactive,inactive,inactive,–,inactive,–,inactive,inactive,inactive,–,inactive,inactive,–,–,inactive,inactive,–,inactive,–
CC(C)(C)C(=O)C(Oc1ccc(Cl)cc1)n1ccnc1 (stereo not drawn),inactive,13.3 µM (active),26.6 µM (active),21.1 µM (active),–,inactive,inactive,inactive,inactive,11.9 µM (active),inactive,inactive,–,inactive,inactive,inactive,–,–,–
CCc1c2c(nc3ccc(OC(=O)N4CCC(N5CCCCC5)CC4)cc13)-c1cc3c(c(=O)n1C2)COC(=O)[C@]3(O)CC,inactive,5.96 µM (active),5.96 µM (active),4.22 µM (active),–,23.7 µM (active),inactive,–,inactive,inactive,inactive,inactive,–,–,–,11.9 µM (active),–,–,–
O=C(/C=C/c1ccccc1)OCCCc1ccccc1,inactive,inactive,inactive,inactive,–,–,–,–,inactive,inactive,–,inactive,–,inactive,27.3 µM (active),–,–,–,–
CN(C)C(=O)Nc1ccc(Oc2ccc(Cl)cc2)cc1,inactive,21.7 µM (active),24.3 µM (active),15.4 µM (active),inactive,54.5 µM (active),inactive,inactive,–,–,–,–,–,–,–,–,–,–,–
COc1cc2[nH]c(=O)[nH]c(=O)c2cc1OC,inactive,inactive,inactive,inactive,inactive,inactive,inactive,inactive,inactive,inactive,–,inactive,–,inactive,–,inactive,–,–,–
O=C(Nc1ccc([N+](=O)[O-])cc1)Nc1ccc([N+](=O)[O-])cc1,inactive,10.6 µM (active),10.6 µM (active),11.9 µM (active),–,–,inactive,–,inactive,inactive,inactive,–,–,–,–,–,–,–,–
CO[C@H]1O[C@H](CO)[C@@H](O)[C@H](O)[C@H]1O,inactive,inactive,inactive,inactive,–,inactive,inactive,inactive,inactive,inactive,inactive,–,–,–,–,–,–,–,–
O=C(CCCCCCCCC#CI)Oc1ccccc1,inactive,inactive,inactive,–,inactive,13.3 µM (active),inactive,–,inactive,inactive,–,–,inactive,–,–,–,inactive,inactive,inactive
C1COCO1,inactive,inactive,inactive,inactive,–,inactive,inactive,–,inactive,inactive,inactive,inactive,–,inactive,inactive,inactive,–,–,–
